# Measurements as given in PubChem BioAssay (Tox21).
# Inconclusive results are not listed. Active and inactive are the calls of the source. The call rests on the fitted dose curve; in most records, active means well fitted cell-killing curve with a large enough effect in the repeat runs; inconclusive means weak or mixed curves, or effect the other way; inactive means flat fitted curve, though single readings scatter.
# Assay: qHTS assay to identify small molecule that activate the aryl hydrocarbon receptor (AhR) signaling pathway - cell viability counter screen (AID 743086);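 further: HepG2 liver cells carrying the AhR DRE luciferase reporter; nearly all actives have a fitted effect of over 45% in size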
# Details: HepG2-AhR-luc viability, CellTiter-Fluor, 24 h; series mostly up to 70.3 µM; viability change, negative = cytotoxic: at the top concentration
# From the text: U.S. Tox21 Program National Center for Advancing Translational Sciences [NCATS] NIH Chemical Genomics Center [NCGC] U.S. Environmental Protection Agency [EPA] National Institutes of Environmental Health Sciences [NIEHS] National Toxicology Program [NTP] U.S. Food and Drug Administration [FDA] Tox21 Assay overview: The Aryl hydrocarbon Receptor (AhR), a member of the family of basic helix-loop-helix transcription factors, is crucial to adaptive responses to environmental changes. AhR mediates cellular responses to environmental pollutants such as aromatic hydrocarbons through induction of phase I and II enzymes but also interacts with other nuclear receptor signaling pathways A cell based HepG2-AhR-luc assay (HG2L7.5c1 cell line, developed by Dr. Michael S. Denison, University of California at Davis) was used to assess the activation of AhR. HepG2 (human hepatocellular carcinoma) cells were stably transfected with an Ah receptor-responsive firefly luciferase reporter gene plasmid containing 20 dioxin responsive elements and luciferase reporter gene. Increased luciferase activity can be used to identify the compounds that induce AhR activation. The cytotoxicity of the compounds screened against the HepG2-AhR-luc cell line was tested in parallel by measuring the cell viability using CellTiter-Fluor assay in the same wells.
# Tox21 Assay Protocol Summary: 4000 cells in 5 uL/well were dispensed into white wall/solid bottom 1536-well plates using a Multidrop Combi (Thermo Fisher Scientific Inc., Waltham, MA) dispenser. After the assay plates were incubated at 37C for 5 h, 23 nL of compound or DMSO vehicle was transferred to the assay plates by a pintool station (Kalypsys, San Diego, CA). The plates were incubated at 37C for 24 hr. For cell viability measurement, 1 ul/well of CellTiter-Fluor reagent (Promega, Madison, WI) was added into the assay plates using a Flying Reagent Dispenser (FRD) (Aurora Discovery, CA),and then the assay plates were incubated at 37C for 30 min. The fluorescence intensity in the plates was measured using a ViewLux plate reader (PerkinElmer, Shelton, CT), followed by the addition of 4 uL of ONE-Glo Luciferase Assay reagent (Promega) using an FRD (Aurora Discovery). After the assay plates were incubated at room temperature for 30 min, luminescence intensity was measured using a ViewLux plate reader (Perkin Elmer).
# On the % scale 0 is the no-effect control and ±100 the full control effect.
SMILES,"viability change, negative = cytotoxic",Potency
CCCCCCCCOS(=O)(=O)O,21.8% (inactive),–
CCCN1C[C@H](CSC)C[C@@H]2c3cccc4[nH]cc(c34)C[C@H]21,-17% (inactive),–
O=S(=O)(O)c1cc(O)c2ccc(Nc3ccccc3)cc2c1,-11.2% (inactive),–
CN(C)c1ccc(C=O)cc1,13.5% (inactive),–
CC(C)C[C@H](NC(=O)CNC(=O)[C@H](Cc1ccc(O)cc1)NC(=O)[C@H](CO)NC(=O)[C@H](Cc1c[nH]c2ccccc12)NC(=O)[C@H](Cc1cnc[nH]1)NC(=O)[C@@H]1CCC(=O)N1)C(=O)N[C@@H](CCCN=C(N)N)C(=O)N1CCC[C@H]1C(=O)NCC(N)=O (stereo in doubt),-2.89% (inactive),–
CCN(CC)CC(=O)Nc1c(C)cccc1C,8.22% (inactive),–
CCC(C=O)CC,-0.0346% [at 95 µM] (inactive),–
C#CC(C)N(C)C(=O)Nc1ccc(Cl)cc1 (stereo not given),1.13% (inactive),–
CC1=CCC(C(C)C)=CC1,-4.52% (inactive),–
CCOCCOCCOCC,-2.12% (inactive),–
ClCCCl,8.44% (inactive),–
CCOc1cc(NC(C)=O)ccc1C(=O)OC,22.7% (inactive),–
C=CCCCCCCCCCCCC,-1.81% (inactive),–
NCCN1CCOCC1,13.7% (inactive),–
C=CC(OCC)OCC,0.609% (inactive),–
C[C@@H](O)[C@H]1C(=O)N2C(C(=O)O)=C(SCCN=CN)C[C@H]12,6.01% [at 32.5 µM] (inactive),–
CC(C)(C)NC(N)=O,4.05% (inactive),–
CC(C)C(=O)OCCc1ccccc1,-0.694% (inactive),–
Cc1cc(Cl)c(C)cc1Cl,4.74% (inactive),–
C=C1CC/C=C(\C)CC[C@@H]2[C@@H]1CC2(C)C,-3.77% (inactive),–

SMILES,"viability change, negative = cytotoxic",Potency
O=S(=O)(O)CCN1CCN(CCO)CC1,14.3% (inactive),–
N#Cc1ccc(C(=O)O)cc1,-1.27% (inactive),–
CCCCOC(=O)c1ccccc1,9.22% (inactive),–
Brc1ccc(-c2ccccc2)cc1,-10.1% (inactive),–
O=C1c2ccccc2C(=O)c2cc(S(=O)(=O)O)ccc21,-10.3% [at 95 µM] (inactive),–
Cc1cc2cc3c(C)cc(=O)oc3c(C)c2o1,0.901% [at 32.5 µM] (inactive),–
COc1cc(N)ccc1C,4.95% (inactive),–
Nc1ncnc(Nc2ccccc2)n1,0.649% (inactive),–
CC(C)NCC(O)COc1ccc(COCCOC(C)C)cc1 (stereo not given),–,inactive
Cc1ccsc1/C=C/C1=NCCCN1C,-1.39% [at 32.5 µM] (inactive),–
CNS(=O)(=O)CCc1ccc2[nH]cc(C3CCN(C)CC3)c2c1,-18.8% (inactive),–
CCOC(=O)/C=C/c1ccccc1,17.1% (inactive),–
O=Cc1ccc(Cl)c(Cl)c1,11.3% [at 95 µM] (inactive),–
CC1COc2ccccc2N1 (stereo not given),5.02% (inactive),–
COC(=O)CCCCCCCC(=O)OC,1.05% (inactive),–
O=C(OCC1(COC(=O)c2cccnc2)CCCC(COC(=O)c2cccnc2)(COC(=O)c2cccnc2)C1O)c1cccnc1,0.387% (inactive),–
CC(C)CC(C)CC(C)CC(C)COC(=O)c1ccccc1C(=O)OCC(C)CC(C)CC(C)CC(C)C (stereo not given),-4.95% (inactive),–
Oc1cn2c(n1)Nc1ccc(Cl)c(Cl)c1C2,–,inactive
CC(C)CCCC(C)(C)O,9.43% (inactive),–
CC(C)CCCCOC(=O)c1ccccc1C(=O)OCCCCC(C)C,1.24% (inactive),–
